Data from the supplement of paper PMC8728848.
The sample as a whole holds a higher share of the strongest signals than the screen did.

Tests used:
Assay in all cases: glycan array binding signal (z-score within array); higher = stronger binding
Conditions in all cases: glycan notation: IUPAC condensed, linker removed
[1] = target: Fuc(a1-2)Gal(b1-3)GlcNAc(b1-2)Man(a1-3)[Fuc(a1-2)Gal(b1-3)GlcNAc(b1-2)Man(a1-6)]Man(b1-4)GlcNAc(b1-4)GlcNAc
Method in brief: (§1)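 Columns mapping to the same glycan were averaged after glycan names were converted to IUPAC-condensed notation. The data come from 3228 arrays in the Consortium for Functional Glycomics database, limited to those with an available protein sequence. Binding is reported as a within-array Z-score averaged across arrays of one protein sequence and across linkers.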

[2] = target: Fuc(a1-2)Gal(b1-3)[Fuc(a1-4)]GlcNAc(b1-2)Man(a1-3)[Fuc(a1-2)Gal(b1-3)[Fuc(a1-4)]GlcNAc(b1-2)Man(a1-6)]Man(b1-4)GlcNAc(b1-4)[Fuc(a1-6)]GlcNAc(b1-4)[Fuc(a1-6)]GlcNAc
Method in brief: as §1

[3] = target: Fuc(a1-2)Gal(b1-4)GlcNAc(b1-2)Man(a1-3)[Fuc(a1-2)Gal(b1-4)GlcNAc(b1-2)Man(a1-6)]Man(b1-4)GlcNAc(b1-4)[Fuc(a1-6)]GlcNAc
Method in brief: as §1

[4] = target: Fuc(a1-2)Gal(b1-4)[Fuc(a1-3)]GlcNAc(b1-2)Man(a1-3)[Fuc(a1-2)Gal(b1-4)[Fuc(a1-3)]GlcNAc(b1-2)Man(a1-6)]Man(b1-4)GlcNAc(b1-4)[Fuc(a1-6)]GlcNAc
Method in brief: as §1

[5] = target: Fuc(a1-2)[Gal(a1-3)]Gal(b1-4)[Fuc(a1-3)]GlcNAc
Method in brief: as §1

[6] = target: Fuc(a1-2)[GalNAc(a1-3)]Gal(b1-4)[Fuc(a1-3)]GlcNAc(b1-3)GalNAc
Method in brief: as §1

[7] = target: Fuc(a1-2)[GalNAc(a1-4)]Gal(b1-4)GlcNAc
Method in brief: as §1

[8] = target: Fuc(a1-3)[Gal(b1-4)]GlcNAc6S
Method in brief: as §1

Fuc(b1-3)GlcNAc = target: Fuc(b1-3)GlcNAc
Method in brief: as §1

[9] = target: Gal(a1-3)Gal(b1-3)GlcNAc(b1-2)Man
Method in brief: as §1

[10] = target: Gal(a1-3)Gal(b1-4)[Fuc(a1-3)]GlcNAc
Method in brief: as §1

Gal(a1-3)GalNAc = target: Gal(a1-3)GalNAc
Method in brief: as §1

[11] = target: Gal(a1-3)[Gal(a1-4)]Gal(b1-4)GlcNAc
Method in brief: as §1

Gal(a1-4)Gal(b1-4)Glc = target: Gal(a1-4)Gal(b1-4)Glc
Method in brief: as §1

[12] = target: Gal(b1-3)GalNAc(a1-3)[Fuc(a1-2)]Gal(b1-4)GlcNAc
Method in brief: as §1

[13] = target: Gal(b1-3)GlcNAc(b1-3)GalNAc
Method in brief: as §1

Gal(b1-3)GlcNAc6S = target: Gal(b1-3)GlcNAc6S
Method in brief: as §1

[14] = target: Gal(b1-3)[Fuc(a1-4)]GlcNAc(b1-2)Man
Method in brief: as §1

[15] = target: Gal(b1-3)[Fuc(a1-4)]GlcNAc(b1-2)Man(a1-3)[Gal(b1-3)[Fuc(a1-4)]GlcNAc(b1-2)Man(a1-6)]Man(b1-4)GlcNAc(b1-4)[Fuc(a1-6)]GlcNAc
Method in brief: as §1

[16] = target: Gal(b1-3)[Fuc(a1-4)]GlcNAc(b1-6)GalNAc
Method in brief: as §1

[17] = target: Gal(b1-4)GlcNAc(b1-3)Gal(b1-4)GlcNAc(b1-2)Man(a1-3)[Gal(b1-4)GlcNAc(b1-3)Gal(b1-4)GlcNAc(b1-2)Man(a1-6)]Man(b1-4)GlcNAc(b1-4)GlcNAc
Method in brief: as §1

[18] = target: Gal(b1-4)GlcNAc(b1-3)Gal(b1-4)GlcNAc(b1-2)[Gal(b1-4)GlcNAc(b1-3)Gal(b1-4)GlcNAc(b1-6)]Man(a1-6)[Gal(b1-4)GlcNAc(b1-3)Gal(b1-4)GlcNAc(b1-2)Man(a1-3)]Man(b1-4)GlcNAc(b1-4)[Fuc(a1-6)]GlcNAc
Method in brief: as §1

[19] = target: Gal(b1-4)GlcNAc(b1-3)Gal(b1-4)GlcNAc(b1-3)Gal(b1-4)GlcNAc(b1-2)Man(a1-3)[Gal(b1-4)GlcNAc(b1-3)Gal(b1-4)GlcNAc(b1-3)Gal(b1-4)GlcNAc(b1-2)Man(a1-6)]Man(b1-4)GlcNAc(b1-4)GlcNAc
Method in brief: as §1

[20] = target: GalNAc(a1-3)GalNAc(b1-3)Gal(a1-4)Gal(b1-4)Glc
Method in brief: as §1

GalNAc(b1-4)GlcNAc = target: GalNAc(b1-4)GlcNAc
Method in brief: as §1

[21] = target: GalNAc(b1-4)GlcNAc(b1-3)GalNAc(b1-4)GlcNAc
Method in brief: as §1

[22] = target: GlcNAc(a1-4)Gal(b1-4)GlcNAc(b1-3)Gal(b1-4)GlcNAc
Method in brief: as §1

[23] = target: GlcNAc(b1-3)Gal(b1-4)GlcNAc(b1-2)[GlcNAc(b1-3)Gal(b1-4)GlcNAc(b1-6)]Man(a1-6)[GlcNAc(b1-3)Gal(b1-4)GlcNAc(b1-2)Man(a1-3)]Man(b1-4)GlcNAc(b1-4)GlcNAc
Method in brief: as §1

[24] = target: GlcNAc(b1-3)Gal(b1-4)GlcNAc(b1-3)Gal(b1-4)GlcNAc(b1-2)Man(a1-3)[GlcNAc(b1-3)Gal(b1-4)GlcNAc(b1-3)Gal(b1-4)GlcNAc(b1-2)Man(a1-6)]Man(b1-4)GlcNAc(b1-4)GlcNAc
Method in brief: as §1

[25] = target: GlcNAc(b1-3)Gal(b1-4)GlcNAc(b1-3)GalNAc
Method in brief: as §1

GlcNAc(b1-3)GalNAc = target: GlcNAc(b1-3)GalNAc
Method in brief: as §1

[26] = target: Neu5Ac(a2-3)Gal(b1-3)GalNAc6S
Method in brief: as §1

[27] = target: Neu5Ac(a2-3)Gal(b1-4)GlcNAc(b1-2)[Neu5Ac(a2-3)Gal(b1-4)GlcNAc(b1-4)]Man(a1-3)[GlcNAc(b1-4)][Neu5Ac(a2-3)Gal(b1-4)GlcNAc(b1-2)[Neu5Ac(a2-3)Gal(b1-4)GlcNAc(b1-6)]Man(a1-6)]Man(b1-4)GlcNAc(b1-4)GlcNAc
Method in brief: as §1

[28] = target: Neu5Ac(a2-3)Gal(b1-4)[Fuc(a1-3)]GlcNAc(b1-2)Man
Method in brief: as §1

[29] = target: Neu5Ac(a2-3)Gal(b1-4)[Fuc(a1-3)]GlcNAc(b1-3)Gal(b1-4)GlcNAc
Method in brief: as §1

Neu5Ac(a2-6)Gal = target: Neu5Ac(a2-6)Gal
Method in brief: as §1

[30] = target: Neu5Ac(a2-6)Gal(b1-4)GlcNAc(b1-2)Man
Method in brief: as §1

[31] = target: Neu5Ac(a2-6)Gal(b1-4)GlcNAc(b1-2)Man(a1-3)[GlcNAc(b1-4)][Neu5Ac(a2-6)Gal(b1-4)GlcNAc(b1-2)Man(a1-6)]Man(b1-4)GlcNAc(b1-4)GlcNAc
Method in brief: as §1

[32] = target: Neu5Ac(a2-6)Gal(b1-4)GlcNAc(b1-2)[Neu5Ac(a2-6)Gal(b1-4)GlcNAc(b1-4)]Man(a1-3)[GlcNAc(b1-4)][Neu5Ac(a2-6)Gal(b1-4)GlcNAc(b1-4)Man(a1-6)]Man(b1-4)GlcNAc(b1-4)GlcNAc
Method in brief: as §1

[33] = target: Neu5Ac(a2-6)Gal(b1-4)GlcNAc(b1-3)Gal(b1-4)GlcNAc(b1-3)Gal(b1-4)GlcNAc(b1-2)Man(a1-3)[Neu5Ac(a2-6)Gal(b1-4)GlcNAc(b1-3)Gal(b1-4)GlcNAc(b1-3)Gal(b1-4)GlcNAc(b1-2)Man(a1-6)]GalNAc
Method in brief: as §1

[34] = target: Neu5Ac(a2-8)Neu5Ac(a2-8)Neu5Ac(a2-3)Gal(b1-4)Glc
Method in brief: as §1

[35] = target: Neu5Gc(b2-6)Gal(b1-4)GlcNAc
Method in brief: as §1

## YASPKCFRYPNGVLACT [Odorranalectin (Odorrana grahami), B3TFE9_RANGR]
[1]
  glycan array binding signal (z-score): 0.133
[2]
  glycan array binding signal (z-score): 1.89
[3]
  glycan array binding signal (z-score): -0.142
[4]
  glycan array binding signal (z-score): 3.75
[5]
  glycan array binding signal (z-score): 0.56
[6]
  glycan array binding signal (z-score): 2.29
[7]
  glycan array binding signal (z-score): -0.278
[8]
  glycan array binding signal (z-score): -0.198
Fuc(b1-3)GlcNAc
  glycan array binding signal (z-score): -0.094
[9]
  glycan array binding signal (z-score): -0.387
[10]
  glycan array binding signal (z-score): -0.625
Gal(a1-3)GalNAc
  glycan array binding signal (z-score): 0.618
[11]
  glycan array binding signal (z-score): 1.47
Gal(a1-4)Gal(b1-4)Glc
  glycan array binding signal (z-score): 0.575
[12]
  glycan array binding signal (z-score): -0.258
[13]
  glycan array binding signal (z-score): -0.188
Gal(b1-3)GlcNAc6S
  glycan array binding signal (z-score): -0.064
[14]
  glycan array binding signal (z-score): 3.92
[15]
  glycan array binding signal (z-score): -0.246
[16]
  glycan array binding signal (z-score): -0.061
[17]
  glycan array binding signal (z-score): 7.59
[18]
  glycan array binding signal (z-score): 0.555
[19]
  glycan array binding signal (z-score): 2.11
[20]
  glycan array binding signal (z-score): -0.385
GalNAc(b1-4)GlcNAc
  glycan array binding signal (z-score): 4.83
[21]
  glycan array binding signal (z-score): 0.347
[22]
  glycan array binding signal (z-score): -0.376
[23]
  glycan array binding signal (z-score): 8.95
[24]
  glycan array binding signal (z-score): 3.67
[25]
  glycan array binding signal (z-score): 0.083
GlcNAc(b1-3)GalNAc
  glycan array binding signal (z-score): -0.315
[26]
  glycan array binding signal (z-score): 0.438
[27]
  glycan array binding signal (z-score): -0.481
[28]
  glycan array binding signal (z-score): -0.405
[29]
  glycan array binding signal (z-score): -0.026
Neu5Ac(a2-6)Gal
  glycan array binding signal (z-score): -0.415
[30]
  glycan array binding signal (z-score): -0.092
[31]
  glycan array binding signal (z-score): -0.309
[32]
  glycan array binding signal (z-score): -0.055
[33]
  glycan array binding signal (z-score): 7.51
[34]
  glycan array binding signal (z-score): -0.429
[35]
  glycan array binding signal (z-score): -0.155
